Compound activity (PubChem)
Hits are enriched below; roughly 1.3% of the tested compounds scored in any of these assays.
Gli-Sufu block: antagonists of Gli-Sufu signaling. Sufu-KO-LIGHT fibroblasts, Gli luciferase reporter luminescence. inhibition, % at 5 µM. hit rate 0.74% among 340,000. AID 588413;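 active = inhibition above about 55%, limit read from the data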;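 note: 0% = DMSO-treated cells and 100% = wells with medium but no cells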
NR5A2 inv ag: suppresses constitutive activity of human LRH-1; hit rate 0.13% among 360,000; HEK293T StAR-luciferase reporter, LRH-1 transfected, 24 h; O00482; inhibition, % at 3.6 µM;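 active = inhibition above the mean inhibition of all tested compounds plus 3 SD, cut at about 73% in these data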;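 note: 0% = DMSO wells and 100% = reporter-only cells lacking LRH-1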
Target sequence (O00482 whole entry, looked up): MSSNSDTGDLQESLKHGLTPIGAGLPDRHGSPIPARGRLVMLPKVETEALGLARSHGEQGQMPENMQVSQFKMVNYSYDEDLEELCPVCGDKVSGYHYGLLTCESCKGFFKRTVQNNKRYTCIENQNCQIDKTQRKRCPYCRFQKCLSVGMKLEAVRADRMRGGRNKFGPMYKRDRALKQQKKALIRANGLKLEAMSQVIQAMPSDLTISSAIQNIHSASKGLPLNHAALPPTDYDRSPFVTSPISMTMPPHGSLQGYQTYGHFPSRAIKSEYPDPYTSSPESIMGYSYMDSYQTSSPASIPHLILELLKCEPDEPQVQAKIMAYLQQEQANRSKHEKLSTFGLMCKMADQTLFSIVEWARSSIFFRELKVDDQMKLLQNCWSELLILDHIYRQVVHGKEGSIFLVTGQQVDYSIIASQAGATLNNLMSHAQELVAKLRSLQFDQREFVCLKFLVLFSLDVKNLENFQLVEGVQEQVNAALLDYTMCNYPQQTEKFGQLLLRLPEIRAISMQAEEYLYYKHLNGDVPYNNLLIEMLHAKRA
NR2F2 inh: blocks human COUP-TFII nuclear receptor; inhibition, % at 8.6 µM; P24468; hit rate 0.7% among 370,000; HEK293T NGFI-A luciferase reporter, luminescence;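 active = inhibition above a per-plate cutoff, mean inhibition of test wells between control levels plus 3 SD, cut at about 38% in these data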;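 note: cells cotransfected with COUP-TFII expression vector driving the NGFI-A reporter; 0% = median of COUP-TF2 test wells and 100% = reporter-only cells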
NCOA3 inh: inhibits human SRC3 coactivator; Q9Y6Q9; HEK293 GAL4-SRC3 luciferase reporter, luminescence; inhibition, % at 3.6 µM; hit rate 0.17% among 360,000; AID 588352;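 active = inhibition above a per-campaign cutoff, the mean of all compounds plus 3 SD, cut at about 60% in these data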;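 note: 0% = DMSO-treated cells and 100% = gossypol-treated cells at 36 µM; higher means less SRC3-driven luciferase light from the GAL4 reporter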
NCOA1 inh: inhibits human SRC1 coactivator. Q15788. HEK293 GAL4-SRC1 luciferase reporter, luminescence. inhibition, % at 3.6 µM. hit rate 0.12% among 360,000. AID 588354;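 active = inhibition above the campaign mean plus 3 SD, with each screening campaign given its own cutoff, cut at about 60% in these data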;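 note: 0% = DMSO treated cells and 100% = gossypol at 36 µM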
SRC2 inh: human SRC2 (NCOA2) inhibition; hit rate 0.17% among 370,000; HEK293 GAL4-SRC2 luciferase reporter, luminescence; inhibition, % at 9 µM; Q15596; AID 651957;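 active = inhibition above the mean inhibition of all tested compounds plus 3 SD, set per campaign, cut at about 52% in these data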;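 note: 0% = DMSO treated cells and 100% = cells given Gossypol at 36 µM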
Gli-Sufu confirm: Gli-SUFU antagonism confirmation, single concentration. hit rate 40% among 2,500. inhibition, % at 5 µM. shares compounds with Gli-Sufu block. Sufu-KO-LIGHT cells, Gli luciferase reporter, luminescence;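 active = mean inhibition at 5 µM reaching about 45%, limit read from the data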;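 note: plate controls were DMSO-treated cells for no effect and wells lacking cells for full effect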
SufuKO cytotox: cytotoxicity counter-screen for Gli-SUFU antagonists. shares compounds with Gli-Sufu block. Sufu-KO-LIGHT cells cytotoxicity, ATP luminescence. cytotoxicity, % at 5 µM. hit rate 32% among 2,500;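 active = mean cytotoxicity at 5 µM above about 25%, limit read from the data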;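 note: cells exposed to compound overnight for roughly 16 to 18 hours; plate controls were DMSO wells with cells for no effect and medium without cells for full effect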
Wnt3a cs: counter-screen for Gli-SUFU antagonists: Wnt3a reporter inhibition; shares compounds with Gli-Sufu block; Wnt-LIGHT cells, Wnt3a-driven luciferase reporter, luminescence; inhibition, % at 6.25 µM; hit rate 20% among 2,500; AID 651995;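 active = mean inhibition above about 25%, limit read from the data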
Gal4-VP16 ctr: inhibits VP16 reporter, flagging COUP-TFII antagonist hits; shares compounds with NR2F2 inh; HEK293 Gal4-VP16 luciferase reporter, luminescence; inhibition, % at 8.5 µM; hit rate 25% among 2,500; in the data active = inhibition above about 13%
COUP-TFII conf: confirmation of human COUP-TFII (NR2F2) inhibitors; HEK293 NGFI-A luciferase reporter, luminescence; AID 687008; inhibition, % at 8.5 µM; shares compounds with NR2F2 inh; hit rate 45% among 2,500;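 active = mean inhibition over three repeats above a set limit taken from the earlier primary screen, cut at about 38% in these data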;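 note: 100% = cells given the luciferase reporter alone without the COUP-TF2 vector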
* marks the source's active call; other numbers are inactive results.

`N=c1c2c(n(Cc3ccc(Br)cc3)c3c1CCC3)CCCC2` gave Gli-Sufu block 88*, NR5A2 inv ag 93*, NR2F2 inh 68*, NCOA3 inh 75*, NCOA1 inh 42, SRC2 inh -19, Gli-Sufu confirm 89*, SufuKO cytotox 38*, Wnt3a cs 54*, Gal4-VP16 ctr 24* and COUP-TFII conf 61*.
O=Nc1c2cc(-c3ccccc3)[nH]nc-2c2ccccc12 was read as Gli-Sufu block -62, NR5A2 inv ag -118, NR2F2 inh -45, NCOA3 inh -57, NCOA1 inh -93 and SRC2 inh -73.
For COc1cccc(NC(=O)c2ccc(CN3CCc4ccccc4C3)cc2)c1 the results were Gli-Sufu block 28, NR5A2 inv ag 1, NR2F2 inh 54*, NCOA3 inh -4, NCOA1 inh -6, SRC2 inh -23, Gal4-VP16 ctr -46 and COUP-TFII conf 18.
Screening COc1ccccc1CN(Cc1nc2ccccc2c(=O)[nH]1)S(=O)(=O)c1ccc(C)cc1 returned Gli-Sufu block 53, NR2F2 inh 3, SRC2 inh -1, Gli-Sufu confirm 40, SufuKO cytotox 7 and Wnt3a cs -2.
CC(OC(=O)c1snc(C(=O)NC2CCCCC2)c1N)C(=O)NC(C)(C)C (stereo not drawn) was read as Gli-Sufu block 4, NR5A2 inv ag 22, NR2F2 inh 3, NCOA3 inh 2, NCOA1 inh 2 and SRC2 inh 20.
For O=C(NNc1ccnc2cc(Cl)ccc12)C1CCCCC1 the results were Gli-Sufu block 77*, NR5A2 inv ag 36, NR2F2 inh 57*, NCOA3 inh 20, NCOA1 inh 26, SRC2 inh 17, Gli-Sufu confirm 76*, SufuKO cytotox 35*, Wnt3a cs 34*, Gal4-VP16 ctr 13* and COUP-TFII conf 65*.
COC(=O)[C@]12C[C@H](CC(=O)N3CCN(C(=O)c4ccco4)CC3)C(=O)N(Cc3ccccc3)C1=C[C@H](C1CCCC1)O[C@@H]2C was read as NR2F2 inh 14 and SRC2 inh 26.
`Cc1nc2ccccc2cc1OCc1ccc(Cl)cc1` gave Gli-Sufu block 53, NR5A2 inv ag 11, NR2F2 inh 50*, NCOA3 inh -4, NCOA1 inh -15, SRC2 inh -1, Gli-Sufu confirm 50*, SufuKO cytotox 37*, Wnt3a cs 4, Gal4-VP16 ctr -61 and COUP-TFII conf 29.
CC(Sc1nc2ccccc2c(=O)n1C)C(=O)N(C)C1CCCCC1 (stereo not drawn) was read as Gli-Sufu block 72*, NR5A2 inv ag 28, NR2F2 inh 46*, NCOA3 inh 12, NCOA1 inh 18, SRC2 inh 26, Gli-Sufu confirm 61*, SufuKO cytotox 18, Wnt3a cs 10, Gal4-VP16 ctr 6 and COUP-TFII conf 26.
Cc1csc2c(N3CCN(S(=O)(=O)c4ccc(Cl)cc4)CC3)ncnc12 was read as Gli-Sufu block 8, NR5A2 inv ag 4, NR2F2 inh 2, NCOA3 inh 27, NCOA1 inh 10 and SRC2 inh 5.
CC(Nc1ncnc2ccccc12)c1ccccc1 (stereo not drawn) was read as Gli-Sufu block 63*, NR5A2 inv ag 45, NR2F2 inh 71*, NCOA3 inh 20, NCOA1 inh 10, SRC2 inh 13, Gli-Sufu confirm 73*, SufuKO cytotox 34*, Wnt3a cs 41*, Gal4-VP16 ctr 4 and COUP-TFII conf 61*.
For O=C(CC1CCCC1)N1CC[C@H]2[C@H](CCCN2Cc2ccccc2)C1 the results were NR2F2 inh -8 and SRC2 inh 5.
`COc1ccc(NS(=O)(=O)c2ccc(OC)c(N(C)S(=O)(=O)c3ccc(Cl)cc3)c2)cc1` gave Gli-Sufu block 74*, NR5A2 inv ag 40, NR2F2 inh 57*, NCOA3 inh 26, NCOA1 inh -4, SRC2 inh 34, Gli-Sufu confirm 43, SufuKO cytotox 39*, Wnt3a cs -35, Gal4-VP16 ctr -7 and COUP-TFII conf 21.
For O=C(NCc1ccccc1)c1cc(C2CCCN(C(=O)C3CCCCC3)C2)on1 (stereo not drawn) the results were NR5A2 inv ag -3, NR2F2 inh 101*, NCOA3 inh -6, NCOA1 inh -21, SRC2 inh 4, Gal4-VP16 ctr -16 and COUP-TFII conf -16.
O=C(Cc1ccc(Cl)cc1Cl)Nc1ccncc1 was read as Gli-Sufu block 51, NR5A2 inv ag 58, NR2F2 inh 50*, NCOA3 inh 20, NCOA1 inh 8, SRC2 inh 18, Gli-Sufu confirm 43, SufuKO cytotox 16, Wnt3a cs 22, Gal4-VP16 ctr -2 and COUP-TFII conf 37.
`CC[n+]1c(/C=C(\C)SC)sc2ccccc21` gave Gli-Sufu block 4, NR5A2 inv ag -3, NR2F2 inh 4, NCOA3 inh 4, NCOA1 inh 6 and SRC2 inh 13.
`Cc1ccc(S(=O)(=O)N(C)C)cc1NC(=S)NC12CC3CC(CC(C3)C1)C2` gave Gli-Sufu block 10, NR5A2 inv ag 4, NR2F2 inh 5, NCOA3 inh 17, NCOA1 inh -1 and SRC2 inh 12.
Screening COc1ccc(C(=O)N2CCCC(CO)C2)cc1OC1CCN(C(C)C)CC1 (stereo not drawn) returned NR5A2 inv ag 0, NR2F2 inh -4, NCOA3 inh 4, NCOA1 inh -17 and SRC2 inh 7.
`CC(=O)N1c2ccc(S(=O)(=O)N3CCC(C(=O)N4CCN(c5ccc(Cl)cc5)CC4)CC3)cc2CC1C` (stereo not drawn) gave Gli-Sufu block 76*, NR5A2 inv ag 3, NR2F2 inh 44*, NCOA3 inh 9, NCOA1 inh -5, SRC2 inh 30, Gli-Sufu confirm 74*, SufuKO cytotox 35*, Wnt3a cs -7, Gal4-VP16 ctr -1 and COUP-TFII conf 18.
